Assay results reported in PubChem BioAssay.
Calls of active or inactive are those of the source.

How the values were obtained:
[1] = binders of probe aFSTL3 on microarray, primary screen, stem cell growth factor project, biochemical, small-molecule microarray, fluorescence 635/667 (AID 1064); details: higher = more signal;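 also: measures binding of the biotinylated anti-FSTL3 antibody to printed compounds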
[2] = binders from COS7 lysate, DM2A8 probe, primary screen, torsin A project, cell lysate, small-molecule microarray, fluorescence 635/667 (AID 1065); details: higher = more signal, COS7 lysate expressing mutant human TOR1A
[3] = binders of probe aFGF2 on microarray, primary screen, stem cell growth factor project, biochemical, small-molecule microarray, fluorescence 635/667 (AID 1067); details: higher = more signal;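 also: measures binding of biotinylated aFGF2 protein to printed compounds on slides; z-score merges feature fluorescence and signal-to-noise across triplicate slides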
[4] = binders of probe aFGF10 on microarray, primary screen, stem cell growth factor project, biochemical, small-molecule microarray, fluorescence 635/667 (AID 1071); details: higher = more signal;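 also: score merges 667 nm spot intensity and signal to noise from triplicate slides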
[5] = biological target: Neurogenic locus notch homolog protein 2 (Homo sapiens) (UniProt Q04721); assay: Notch2 binders on small-molecule microarrays, primary screen, biochemical, small-molecule microarray, 635 nm fluorescence, stem cell growth factors (AID 1073); details: Notch2 binding, higher = more signal
Sequence of Neurogenic locus notch homolog protein 2 (Homo sapiens) (Q04721 whole entry, looked up, canonical isoform): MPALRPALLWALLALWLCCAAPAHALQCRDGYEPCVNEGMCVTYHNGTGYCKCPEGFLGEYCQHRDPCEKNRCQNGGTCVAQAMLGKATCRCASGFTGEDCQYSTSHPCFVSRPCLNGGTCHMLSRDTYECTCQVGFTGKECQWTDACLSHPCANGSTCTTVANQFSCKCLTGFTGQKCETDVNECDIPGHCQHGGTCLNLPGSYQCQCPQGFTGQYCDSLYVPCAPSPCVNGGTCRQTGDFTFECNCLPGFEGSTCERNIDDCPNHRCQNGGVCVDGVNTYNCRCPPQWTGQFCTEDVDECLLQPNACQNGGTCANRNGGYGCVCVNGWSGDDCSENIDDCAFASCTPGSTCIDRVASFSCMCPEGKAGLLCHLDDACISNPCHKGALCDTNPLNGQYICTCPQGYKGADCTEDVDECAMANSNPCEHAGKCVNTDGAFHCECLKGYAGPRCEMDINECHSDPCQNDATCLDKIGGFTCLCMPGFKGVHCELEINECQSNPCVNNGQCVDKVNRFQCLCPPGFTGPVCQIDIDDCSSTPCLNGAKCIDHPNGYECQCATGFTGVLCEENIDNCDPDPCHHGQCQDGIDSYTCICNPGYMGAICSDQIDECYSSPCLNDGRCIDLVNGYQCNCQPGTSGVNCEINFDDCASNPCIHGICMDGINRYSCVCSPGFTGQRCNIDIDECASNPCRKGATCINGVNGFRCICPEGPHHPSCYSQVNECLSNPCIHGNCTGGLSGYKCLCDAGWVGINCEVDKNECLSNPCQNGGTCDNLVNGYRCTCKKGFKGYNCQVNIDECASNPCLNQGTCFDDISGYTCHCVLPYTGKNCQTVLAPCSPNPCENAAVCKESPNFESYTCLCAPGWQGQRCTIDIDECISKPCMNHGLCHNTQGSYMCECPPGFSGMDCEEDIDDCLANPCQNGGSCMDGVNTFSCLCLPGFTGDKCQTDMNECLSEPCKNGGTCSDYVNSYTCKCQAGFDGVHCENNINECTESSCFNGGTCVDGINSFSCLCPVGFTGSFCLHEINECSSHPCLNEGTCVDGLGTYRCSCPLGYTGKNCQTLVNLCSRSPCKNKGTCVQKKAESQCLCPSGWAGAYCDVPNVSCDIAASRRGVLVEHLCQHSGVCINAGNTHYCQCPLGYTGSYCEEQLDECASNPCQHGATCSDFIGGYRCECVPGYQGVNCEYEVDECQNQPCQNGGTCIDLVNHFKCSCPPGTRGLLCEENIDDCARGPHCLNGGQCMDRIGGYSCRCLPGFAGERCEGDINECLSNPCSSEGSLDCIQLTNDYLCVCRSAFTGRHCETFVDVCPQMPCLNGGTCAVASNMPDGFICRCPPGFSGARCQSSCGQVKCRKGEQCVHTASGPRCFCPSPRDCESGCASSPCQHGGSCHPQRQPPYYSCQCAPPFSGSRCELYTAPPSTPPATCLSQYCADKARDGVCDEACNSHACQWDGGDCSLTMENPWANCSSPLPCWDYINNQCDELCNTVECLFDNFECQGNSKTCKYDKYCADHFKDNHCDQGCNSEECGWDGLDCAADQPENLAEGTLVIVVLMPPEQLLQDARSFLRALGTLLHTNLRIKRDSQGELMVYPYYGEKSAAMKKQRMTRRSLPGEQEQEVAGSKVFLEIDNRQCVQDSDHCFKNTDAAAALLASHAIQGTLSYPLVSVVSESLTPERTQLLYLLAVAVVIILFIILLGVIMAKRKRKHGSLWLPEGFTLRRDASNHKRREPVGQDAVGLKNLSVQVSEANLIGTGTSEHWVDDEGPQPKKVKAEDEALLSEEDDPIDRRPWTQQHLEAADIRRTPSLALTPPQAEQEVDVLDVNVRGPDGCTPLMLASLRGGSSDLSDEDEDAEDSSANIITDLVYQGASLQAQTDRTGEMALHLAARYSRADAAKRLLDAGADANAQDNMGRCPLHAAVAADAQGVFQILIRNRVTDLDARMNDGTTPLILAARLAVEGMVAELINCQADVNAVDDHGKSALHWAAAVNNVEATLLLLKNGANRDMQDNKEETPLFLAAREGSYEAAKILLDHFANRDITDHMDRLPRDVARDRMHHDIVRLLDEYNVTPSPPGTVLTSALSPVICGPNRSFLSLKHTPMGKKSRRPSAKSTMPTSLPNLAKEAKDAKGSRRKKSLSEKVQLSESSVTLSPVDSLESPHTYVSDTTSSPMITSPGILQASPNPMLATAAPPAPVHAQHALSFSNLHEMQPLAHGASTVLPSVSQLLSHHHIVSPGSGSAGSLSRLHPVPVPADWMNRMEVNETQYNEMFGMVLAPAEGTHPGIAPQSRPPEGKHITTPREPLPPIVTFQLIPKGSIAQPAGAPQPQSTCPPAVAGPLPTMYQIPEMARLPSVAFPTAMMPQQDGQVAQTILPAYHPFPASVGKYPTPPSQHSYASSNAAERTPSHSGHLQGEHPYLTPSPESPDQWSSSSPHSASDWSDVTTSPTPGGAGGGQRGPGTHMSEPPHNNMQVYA

[6] = biological target: Pro-neuregulin-1, membrane-bound isoform (Homo sapiens) (UniProt Q02297); assay: NRG1 binders on small-molecule microarrays, primary screen, psychiatric disease protein project, biochemical, small-molecule microarray, fluorescence 635/667 (AID 1075); details: NRG1 binding, 635 nm fluorescence, higher = more signal;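 also: score combines 667 nm spot fluorescence with signal to noise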
Sequence of Pro-neuregulin-1, membrane-bound isoform (Homo sapiens) (Q02297 whole entry, looked up, the tested form may be a part, canonical isoform): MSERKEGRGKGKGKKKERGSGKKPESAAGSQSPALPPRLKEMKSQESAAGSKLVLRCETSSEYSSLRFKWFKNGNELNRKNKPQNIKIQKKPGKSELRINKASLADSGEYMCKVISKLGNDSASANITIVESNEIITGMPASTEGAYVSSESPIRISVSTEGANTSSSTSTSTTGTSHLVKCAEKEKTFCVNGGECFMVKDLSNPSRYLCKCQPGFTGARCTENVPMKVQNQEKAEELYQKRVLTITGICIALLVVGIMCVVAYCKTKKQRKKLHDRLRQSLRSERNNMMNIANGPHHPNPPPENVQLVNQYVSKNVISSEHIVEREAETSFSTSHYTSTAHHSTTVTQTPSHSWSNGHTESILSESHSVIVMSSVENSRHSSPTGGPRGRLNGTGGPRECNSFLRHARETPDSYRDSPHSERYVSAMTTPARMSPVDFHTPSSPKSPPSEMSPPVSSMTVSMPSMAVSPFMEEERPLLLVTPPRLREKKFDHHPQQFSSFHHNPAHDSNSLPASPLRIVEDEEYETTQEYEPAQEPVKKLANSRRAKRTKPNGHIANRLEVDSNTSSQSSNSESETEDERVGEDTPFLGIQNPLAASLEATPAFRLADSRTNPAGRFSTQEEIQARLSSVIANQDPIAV

[7] = test system: Neuregulin-1 EGF-like domain; assay: binders of neuregulin-1 EGF-like domain, primary screen, biochemical, small-molecule microarray, 635 nm fluorescence (AID 1081); details: small-molecule microarray binding, higher = more signal;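 also: binding of the protein to compounds printed on small-molecule microarray slides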
[8] = FRG1 promoter luciferase signal modulators, primary screen, FRG1 inhibition for FSHD, cell-based, C2C12 myotubes, firefly/Renilla luciferase, luminescence (AID 1084); details: higher = more signal, called active from +8 up or from −8 down
[9] = binders of probe aFST on microarray, primary screen, stem cell growth factor project, biochemical, small-molecule microarray, fluorescence 635/667 (AID 1086); details: higher = more signal;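 also: score merges 667 nm fluorescence with signal-to-noise of each printed compound spot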
[10] = binders of probe aHhip on microarray, primary screen, stem cell growth factor project, biochemical, small-molecule microarray, fluorescence 635/667 (AID 1087); details: higher = more signal;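 also: score merges spot fluorescence at 667nm with spot signal to noise ratio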

Compound	composite z-score [1]	composite z-score [2]	composite z-score [3]	composite z-score [4]	composite z-score [5]	composite z-score [6]	composite z-score [7]	z-score [8]	composite z-score [9]	composite z-score [10]
O=C1O[C@H](c2ccccc2)[C@H](c2ccccc2)N2[C@H]1[C@@H](C(=O)N1CCN(c3ncccn3)CC1)[C@]1(C(=O)Nc3ccccc31)[C@H]2c1ccc(O)cc1	0.258	0.918	-0.0718	0.366	0.239	1.23	1.28	1.07 (inactive)	0.3	0.0972
CC(=O)c1ccc(C(O)C2C=CC3C(=O)NC(=O)C3N2Nc2ccc(Cl)cc2Cl)cc1 (stereo not given)	0.863	0.37	0.045	0.606	1.01	1.72	0.669	1.12 (inactive)	0.462	-0.106
COCC1=C([C@H](O)CCc2ccccc2)[C@H](CO)n2c(=O)n(-c3ccccc3)c(=O)n2C1	-0.13	-0.235	-0.112	0.204	-0.423	-0.675	-0.416	-3.19 (inactive)	-0.371	-0.156
COc1cc2c(cc1O)C(C1CC1)N(Cc1ccc([N+](=O)[O-])o1)CC2 (stereo not given)	-0.0848	-0.242	-0.0226	0.682	1.52	1.49	1.03	-1.1 (inactive)	0.609	-0.0003
CN(C)CCCC[C@@H]1NC(=O)[C@H]2C[C@@H](C(=O)O)[C@@H](c3cccc(OCCO)c3)N2C1=O	0.794	1.13	-0.0238	0.105	0.146	0.212	1.44	6.56 (inactive)	0.547	0.0374
C=CCC(OC(C)=O)[C@@H]1[C@@H](N(Cc2cc3ccccc3o2)C(=O)c2cccc3ccccc23)c2cc(OCCCO)ccc2N1C(=O)c1ccc2ccccc2c1 (stereo not given in full)	-0.16	-0.267	-0.0993	0.277	-0.0361	-0.223	0.272	-4.21 (inactive)	0.296	-0.128
C=CCNC(=O)[C@@H]1[C@H]2C(=O)O[C@H](c3ccccc3)[C@H](c3ccccc3)N2[C@H](c2ccccc2OCCO)[C@@]12C(=O)N(C(=O)OCCOC)c1ccc(C#CCCO)cc12	-0.0812	0.693	0.0645	1.05	0.742	1.2	1.21	0.0106 (inactive)	-0.66	0.277
CCCCC(=C=CC[C@H](O)c1ccc(OCCO)cc1)C[C@H](O)c1ccccn1	-0.199	0.342	-0.109	0.694	0.356	1.47	1.14	-0.865 (inactive)	0.763	0.0854
COCCOC(=O)N1C(=O)[C@@]2(c3cc(C#Cc4ccc(OC)cc4)ccc31)[C@H](c1ccc(OCCO)cc1)N1[C@H](c3ccccc3)[C@H](c3ccccc3)OC(=O)[C@H]1[C@@H]2C(=O)N1CCCCCCC1	2.51	0.351	0.684	0.315	0.753	1.52	1.01	-0.531 (inactive)	2.75	2.59
COCCOC(=O)N1C(=O)[C@@]2(c3cc(C#Cc4ccc(OC)cc4)ccc31)[C@H](C(=O)Nc1nc3ccccc3s1)[C@H]1C(=O)O[C@H](c3ccccc3)[C@H](c3ccccc3)N1[C@@H]2c1ccccc1OCCO	-0.233	0.444	-0.126	0.329	1.02	0.176	0.923	0.349 (inactive)	-0.179	-0.283
C=CCC(OC(C)=O)[C@@H]1[C@@H](N(Cc2cc3ccccc3o2)C(=O)Cc2ccc(OC)cc2)c2cc(OCCCO)ccc2N1C(=O)Cc1ccc(OC)cc1 (stereo not given in full)	-0.186	0.0357	-0.0459	0.0855	-0.144	-0.0625	0.0781	-1.19 (inactive)	-0.0586	0.0623
C=CCC(OC(C)=O)[C@@H]1[C@@H](N(Cc2ccc(-c3cccc(C(F)(F)F)c3)o2)C(=O)Cc2ccc(OC)cc2)c2cc(OCCCO)ccc2N1C(=O)c1ccc2ccccc2n1 (stereo not given in full)	0.0523	-0.0913	-0.0922	0.745	-0.485	-0.249	-0.433	0.312 (inactive)	0.364	-0.16
CN(C)C(=O)[C@]1(Cc2ccccc2CN=[N+]=[N-])N=C(c2ccc(OCCCO)cc2)O[C@@H]1c1ccccc1N=[N+]=[N-]	0.168	0.142	0.117	0.41	1.49	1.85	1.22	-1.04 (inactive)	1.22	-0.264
COc1ccc(NN2C(C(O)c3ccc(OC)cc3)C=CC3C(=O)N(C4CCCCC4)C(=O)C32)cc1 (stereo not given)	-0.147	0.191	-0.0131	0.467	1.18	1.29	0.978	1.55 (inactive)	0.775	-0.16
[N-]=[N+]=NCc1ccccc1C[C@]1(C(=O)N2CCCCC2)N=C(c2ccc(OCCCO)cc2)O[C@H]1c1ccccc1	0.393	0.449	-0.0165	0.39	1.07	0.618	0.849	-4.27 (inactive)	0.485	0.0722
CC#CCO[Si](C#CCCCCCC)(C(C)C)C(C)C	1.3	-0.134	-0.24	-1.16	-1.9	-0.353	0.439	-0.524 (inactive)	-1.3	-0.341
C=C(CCCC)C(=O)CC[C@H](OC(C)=O)c1ccccc1OCCO	-0.327	-0.0867	-0.0471	0.776	0.435	0.898	-0.0255	-0.881 (inactive)	0.167	-0.358
C=C(CC1([C@@H](NP(=O)(c2ccccc2)c2ccccc2)[C@H]2C[C@@H]2CCN(C(=O)OCC)S(=O)(=O)c2ccc(C)cc2)CC1)c1ccccc1	0.0862	-0.163	0.226	0.821	1.67	1.38	1.12	0.894 (inactive)	1.5	0.128
COC(=O)[C@H](Cc1ccc(O)cc1)N1CC2=CCCC=C[C@@H]2[C@H]1[C@H](O)Cc1ccccc1	-0.565	-0.214	-0.124	0.288	0.35	0.166	0.324	-0.106 (inactive)	0.166	-0.132
N[C@@H](Cc1ccccc1)Cn1cc(C2(O)CCCCC2)nn1	-0.337	0.543	-0.0718	-0.244	-0.232	0.138	-0.204	2.2 (inactive)	1.27	0.0722
COc1ccc(CCNC(=O)[C@@H]2c3ccccc3C(=O)N(CC34CC5CC(CC(C5)C3)C4)[C@H]2c2ccc(CO)cc2)cc1	-0.227	0.0668	0.257	0.239	0.703	1.09	1.24	-1.89 (inactive)	-0.0095	0.0972
